Laboratory results: PubChem BioAssay (EPA / NIEHS)
The source made the active and inactive calls. Rule for the calls: active = hit-call score of the fitted dose curve at least 0.9, where 1 is the maximum; inactive = score below 0.9.

read-out: Paternally Expressed 10 (PEG10), PEG10 (gene 23089); experiment: LTEA_HepaRG_PEG10: Life Technologies and Expression Analysis (LTEA) Assay for Paternally Expressed 10 (PEG10) using HepaRG (AID 2283520); settings: mRNA level, 48 h; actives raise or lower the signal;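 for AC50: differentiated HepaRG human liver cells in serum-free induction medium with 0.5% DMSO; PEG10 transcript by qRT-PCR normalised to ACTB GAPDH and POLR2A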
Summary of the method: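 Chemicals tested on HepaRG cells for 48 h, highest concentration 100 uM. PEG10 expression assessed by qRT-PCR relative to DMSO control.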

Sequence of Nuclear factor NF-kappa-B p105 subunit (Homo sapiens) (P19838 whole entry, looked up): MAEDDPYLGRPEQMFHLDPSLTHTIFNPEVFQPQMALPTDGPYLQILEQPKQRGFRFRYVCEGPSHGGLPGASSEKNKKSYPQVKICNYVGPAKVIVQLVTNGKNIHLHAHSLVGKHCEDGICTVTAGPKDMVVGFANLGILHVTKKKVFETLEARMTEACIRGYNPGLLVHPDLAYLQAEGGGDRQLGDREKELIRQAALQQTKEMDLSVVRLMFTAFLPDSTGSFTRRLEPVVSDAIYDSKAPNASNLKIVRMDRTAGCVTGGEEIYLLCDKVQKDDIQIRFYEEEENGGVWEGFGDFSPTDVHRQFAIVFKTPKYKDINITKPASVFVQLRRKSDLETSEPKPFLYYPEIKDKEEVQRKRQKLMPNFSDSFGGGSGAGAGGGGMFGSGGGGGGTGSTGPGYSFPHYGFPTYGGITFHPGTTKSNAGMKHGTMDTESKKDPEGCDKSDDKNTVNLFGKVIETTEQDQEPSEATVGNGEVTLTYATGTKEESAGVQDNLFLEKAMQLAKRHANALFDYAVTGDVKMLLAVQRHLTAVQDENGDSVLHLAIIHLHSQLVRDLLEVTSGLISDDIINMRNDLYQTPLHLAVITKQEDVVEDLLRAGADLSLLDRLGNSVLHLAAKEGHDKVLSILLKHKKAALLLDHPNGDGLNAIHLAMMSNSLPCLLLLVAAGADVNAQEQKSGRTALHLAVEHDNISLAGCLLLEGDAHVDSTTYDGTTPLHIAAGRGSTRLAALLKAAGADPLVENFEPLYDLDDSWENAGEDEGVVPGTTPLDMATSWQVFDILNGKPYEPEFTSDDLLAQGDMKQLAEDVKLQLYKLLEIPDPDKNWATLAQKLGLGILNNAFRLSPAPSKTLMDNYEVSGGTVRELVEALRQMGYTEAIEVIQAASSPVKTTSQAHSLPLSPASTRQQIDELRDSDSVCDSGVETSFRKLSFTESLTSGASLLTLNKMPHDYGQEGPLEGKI

Row | Compound | outcome | AC50
1 | C=C(C)CN(CC)c1c([N+](=O)[O-])cc(C(F)(F)F)cc1[N+](=O)[O-] | inactive | –
2 | N#Cc1c[nH]cc1-c1cccc2c1OC(F)(F)O2 | – | 74.2 µM (active)
3 | CCOc1nc(C(Cl)(Cl)Cl)ns1 | inactive | –
4 | CCN(CC)c1nc(C)cc(OP(=S)(OC)OC)n1 | inactive | –
5 | O=C(Nc1ccccc1-c1ccc(Cl)cc1)c1cccnc1Cl | – | 21 µM (active)
6 | COC(=O)NS(=O)(=O)c1ccc(N)cc1 | inactive | –
7 | CC(C)NC(=O)N1CC(=O)N(c2cc(Cl)cc(Cl)c2)C1=O | inactive | –
8 | CC(C)Oc1cccc(NC(=O)c2ccccc2C(F)(F)F)c1 | – | 78.5 µM (active)
9 | O=C1C2CC=CCC2C(=O)N1SC(Cl)(Cl)Cl (configuration not stated) | inactive | –
10 | OC(c1ccc(Cl)cc1)(c1ccc(Cl)cc1)C(Cl)(Cl)Cl | inactive | –
11 | COc1ccc(-c2ccccc2)cc1NNC(=O)OC(C)C | inactive | –
12 | CCCC(=NOCC)C1=C(O)CC(CC(C)SCC)CC1=O (configuration not stated) | inactive | –
13 | CC(C)=CC1C(C(=O)OCc2coc(Cc3ccccc3)c2)C1(C)C (configuration not stated) | inactive | –
14 | CC1(C)C(C=C(Cl)Cl)C1C(=O)OC(C#N)c1cccc(Oc2ccccc2)c1 (configuration not stated) | – | 50 µM (active)
15 | CO/N=C(/C1=NOCCO1)c1ccccc1Oc1ncnc(Oc2ccccc2Cl)c1F | – | 5.88 µM (active)
16 | CNC(=O)N(C)c1nnc(C(C)(C)C)s1 | inactive | –
17 | N#CN=C1SCCN1Cc1ccc(Cl)nc1 | inactive | –
18 | CCCCOCN(C(=O)CCl)c1c(CC)cccc1CC | inactive | –

Row | Compound | outcome | AC50
19 | Nc1cnn(-c2ccccc2)c(=O)c1Cl | inactive | –
20 | O=c1n(Cl)c(=O)n(Cl)c(=O)n1Cl | inactive | –
21 | CNC(=O)Oc1cccc2ccccc12 | inactive | –
22 | CC(C)N1C(=O)N(c2ccccc2)CSC1=NC(C)(C)C | – | 12.7 µM (active)
23 | CCSC(=O)N1CCCCCC1 | inactive | –
24 | COP(=O)(OC)O/C(C)=C/C(=O)N(C)C | inactive | –
25 | Nc1c(Cl)c(F)nc(OCC(=O)O)c1Cl | inactive | –
26 | Cc1cc(C)nc(Nc2ccccc2)n1 | inactive | –
27 | O=C(O)c1c(Cl)ccc2cc(Cl)cnc12 | inactive | –
28 | N#Cc1c(Cl)cccc1Cl | inactive | –
29 | CC1(C)C(C(=O)OC(C#N)c2cccc(Oc3ccccc3)c2)C1(C)C (configuration not stated) | inactive | –
30 | COCC(C)N(C(=O)CCl)c1c(C)csc1C (configuration not stated) | inactive | –
31 | Cc1c(COC(=O)[C@@H]2[C@H](/C=C(\Cl)C(F)(F)F)C2(C)C)cccc1-c1ccccc1 | inactive | –
32 | CCCN(CC)CC1COC2(CCC(C(C)(C)C)CC2)O1 (configuration not stated) | inactive | –
33 | COC(=O)c1c(C(F)F)nc(C(F)(F)F)c(C2=NCCS2)c1CC(C)C | inactive | –
34 | CCCCC(O)(Cn1cncn1)c1ccc(Cl)cc1Cl (configuration not stated) | – | 50 µM (active)
35 | CC(C)N1C(=O)c2ccccc2NS1(=O)=O | inactive | –
36 | CCOP(=S)(OCC)Oc1nc(Cl)n(C(C)C)n1 | inactive | –

read-out: Nuclear factor NF-kappa-B p105 subunit (Homo sapiens) (UniProt P19838); experiment: LTEA_HepaRG_NFKB1: Life Technologies and Expression Analysis (LTEA) Assay for Nuclear Factor Kappa B Subunit 1 (NFKB1) using HepaRG (AID 2283521); settings: mRNA level, 48 h; actives raise or lower the signal;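 for outcome: differentiated human HepaRG liver cells in serum-free induction medium; TaqMan qRT-PCR transcript normalised to ACTB GAPDH and POLR2A housekeeping genes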
Summary of the method: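 Human HepaRG cells receive eight half-log concentrations, highest 100 uM, for 48 h. NFKB1 expression is then quantified by qRT-PCR and analysed for up- or down-regulation relative to 0.5% DMSO vehicle.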

Row | Compound | outcome | AC50
37 | C=C(C)CN(CC)c1c([N+](=O)[O-])cc(C(F)(F)F)cc1[N+](=O)[O-] | inactive | –
38 | N#Cc1c[nH]cc1-c1cccc2c1OC(F)(F)O2 | inactive | –
39 | CCOc1nc(C(Cl)(Cl)Cl)ns1 | – | 1.72 µM (active)
40 | CCN(CC)c1nc(C)cc(OP(=S)(OC)OC)n1 | inactive | –
41 | O=C(Nc1ccccc1-c1ccc(Cl)cc1)c1cccnc1Cl | inactive | –
42 | COC(=O)NS(=O)(=O)c1ccc(N)cc1 | inactive | –
43 | CC(C)NC(=O)N1CC(=O)N(c2cc(Cl)cc(Cl)c2)C1=O | inactive | –
44 | CC(C)Oc1cccc(NC(=O)c2ccccc2C(F)(F)F)c1 | inactive | –
45 | O=C1C2CC=CCC2C(=O)N1SC(Cl)(Cl)Cl (configuration not stated) | inactive | –
46 | OC(c1ccc(Cl)cc1)(c1ccc(Cl)cc1)C(Cl)(Cl)Cl | inactive | –
47 | COc1ccc(-c2ccccc2)cc1NNC(=O)OC(C)C | inactive | –
48 | CCCC(=NOCC)C1=C(O)CC(CC(C)SCC)CC1=O (configuration not stated) | inactive | –
49 | CC(C)=CC1C(C(=O)OCc2coc(Cc3ccccc3)c2)C1(C)C (configuration not stated) | inactive | –
50 | CC1(C)C(C=C(Cl)Cl)C1C(=O)OC(C#N)c1cccc(Oc2ccccc2)c1 (configuration not stated) | inactive | –
51 | CO/N=C(/C1=NOCCO1)c1ccccc1Oc1ncnc(Oc2ccccc2Cl)c1F | inactive | –
52 | CNC(=O)N(C)c1nnc(C(C)(C)C)s1 | inactive | –
53 | N#CN=C1SCCN1Cc1ccc(Cl)nc1 | inactive | –
54 | CCCCOCN(C(=O)CCl)c1c(CC)cccc1CC | inactive | –

Row | Compound | outcome | AC50
55 | Nc1cnn(-c2ccccc2)c(=O)c1Cl | inactive | –
56 | O=c1n(Cl)c(=O)n(Cl)c(=O)n1Cl | inactive | –
57 | CNC(=O)Oc1cccc2ccccc12 | inactive | –
58 | CC(C)N1C(=O)N(c2ccccc2)CSC1=NC(C)(C)C | inactive | –
59 | CCSC(=O)N1CCCCCC1 | – | 12.6 µM (active)
60 | COP(=O)(OC)O/C(C)=C/C(=O)N(C)C | inactive | –
61 | Nc1c(Cl)c(F)nc(OCC(=O)O)c1Cl | inactive | –
62 | Cc1cc(C)nc(Nc2ccccc2)n1 | inactive | –
63 | O=C(O)c1c(Cl)ccc2cc(Cl)cnc12 | inactive | –
64 | N#Cc1c(Cl)cccc1Cl | inactive | –
65 | CC1(C)C(C(=O)OC(C#N)c2cccc(Oc3ccccc3)c2)C1(C)C (configuration not stated) | inactive | –
66 | COCC(C)N(C(=O)CCl)c1c(C)csc1C (configuration not stated) | inactive | –
67 | Cc1c(COC(=O)[C@@H]2[C@H](/C=C(\Cl)C(F)(F)F)C2(C)C)cccc1-c1ccccc1 | – | 0.703 µM (active)
68 | CCCN(CC)CC1COC2(CCC(C(C)(C)C)CC2)O1 (configuration not stated) | inactive | –
69 | COC(=O)c1c(C(F)F)nc(C(F)(F)F)c(C2=NCCS2)c1CC(C)C | inactive | –
70 | CCCCC(O)(Cn1cncn1)c1ccc(Cl)cc1Cl (configuration not stated) | inactive | –
71 | CC(C)N1C(=O)c2ccccc2NS1(=O)=O | inactive | –
72 | CCOP(=S)(OCC)Oc1nc(Cl)n(C(C)C)n1 | inactive | –
